For 14 compounds, growth results are on record in PubChem BioAssay (NCI).

This is part of a sample that, as a whole, favours compounds with a hit. Of some 83,000 tested, about 20% had one in any assay.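 Single-concentration screen, 48 h exposure, 96-well plates. Endpoint: percent growth. Below 10 = active.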 Values without a mark were called inactive. Calls of active or inactive are those of the source.

Common to all, as to experiment: NCI-60 one-dose screen, 48 h (100 = growth as untreated, 0 = no growth, -100 = all killed)
Conditions in all cases: 10 µM unless noted

Experiment [1] deals with HCT-15 colon.
Experiment [2] relates to HT29 colon.
For experiment [3], the system named is SNB-75 CNS.
Experiment [4] relates to SNB-19 CNS.
The subject of experiment [5] is U251 CNS.
The test system of experiment [6] is PC-3 prostate.
In experiment [7] the test system is SK-MEL-5 melanoma.
In experiment [8] the test system is UACC-62 melanoma.
Experiment [9] deals with LOX IMVI melanoma.
Experiment [10] relates to SK-MEL-28 melanoma.

On to `COc1cc(OC)c2sc(-c3ccc(-n4cncc4-c4ccc(OC)c(N)c4)cc3)nc2c1`, for which the growth was 73.9% in [1]; 74.3% in experiment [2]; 81.8% in [3]; 80.1% in experiment [4]; 67.2% in [5]; 50.4% in experiment [6]. For the same compound, the growth in experiment [7] was 53.1%; in [8], 85.6%; in [9], 90.2%; in [10], 104%.

For the compound `Nc1c(N)c2ccccc2c2ccccc12`, the growth is 111% in experiment [1]; 108% in [2]; 84.8% in experiment [3]; 104% in experiment [4]; 106% in experiment [5]; 89.5% in experiment [6]. Also, the growth in experiment [7] was 107%; in [8], 95%; in experiment [9] it was 101%; in [10] it was 110%.

For `COc1ccc(CNc2c3ccccc3nc3ccc(OC)cc23)cc1`, the growth is 5.34% (active) in [1]; -2.9% (active) in experiment [2]; 27.4% in experiment [3]; 22.7% in experiment [4]; 16.1% in experiment [5]; 5.53% (active) in experiment [6]. For the same compound, the growth was 11.1% in experiment [7], 42.6% in experiment [8], -75.1% (active) in [9] and 41.3% in experiment [10].

With `O=C1Nc2ccc(Br)cc2/C1=N/c1nc(-c2ccccc2)cs1`, the growth in experiment [1] was 94.9%; in [2], 91.7%; in experiment [3], 79%; in experiment [4], 96.2%; in [5], 92.9%; in experiment [6], 62.3%. The growth in experiment [7] was 77.5%; in experiment [8], 80.5%; in experiment [9] it was 92%; in experiment [10], 95%.

On to `CCCCn1cnc2c(SCc3ccc([N+](=O)[O-])cc3)nc(N)nc21`, for which the growth in experiment [1] is 88.2%; in [2] it was 98.6%; in [3], 95.7%; in [4], 86%; in experiment [5], 90.6%; in experiment [6], 89.8%. Further, the growth in [7] was 85.8%; in experiment [8], 80.4%; in experiment [9], 88%; in experiment [10] it was 117%.

Consider `Fc1ccc(-c2nc(-c3ccc(-c4nc5ccc(F)cc5[nH]4)cc3)no2)cc1`, for which the growth is 86.1% in [1]; 84.7% in [2]; 57.6% in experiment [3]; 82.5% in [4]; 82.9% in [5]; 68.7% in experiment [6]. Moreover, the growth in [7] was 74.4%; in experiment [8], 75.5%; in experiment [9] it was 43.5%; in [10] it was 80.5%.

For the compound `CC(C)(C)OC[C@@H]1N=C(c2ccc(Br)cc2)Nc2nc3ccccn3c2C1=O`, the growth in [1] was 44.1%; in [2] it was 21.8%; in experiment [3], 77.4%; in experiment [4] it was 76.5%; in experiment [5], 63.5%; in [6], 53.4%. The growth in [7] was 38.4%; in experiment [8], 53.6%; in experiment [9], 58.7%; in experiment [10], 68.6%.

In the case of `NC(N)=NC1CCCCC1`, the growth is 103% in experiment [1]; 97.1% in experiment [2]; 107% in experiment [3]; 104% in experiment [4]; 89.9% in [5]; 89.8% in experiment [6]. For the same compound, the growth in experiment [7] was 107%; in experiment [8], 99.6%; in experiment [9], 91.6%; in experiment [10], 109%.

Regarding `COc1cc(/C=C/c2cc(/C=C/c3ccc(O)c(OC)c3)n(C(=O)Nc3ccc(F)c(Cl)c3)n2)ccc1O`, the growth in experiment [1] is 6.64% (active); in experiment [2], -33.6% (active); in experiment [3], -12.6% (active); in experiment [4], 4.42% (active); in experiment [5] it was -1.59% (active); in experiment [6], -14.3% (active). In addition, the growth was -73.9% (active) in experiment [7], -37.4% (active) in experiment [8], -20.9% (active) in experiment [9] and 7.89% (active) in experiment [10].

For `O=C(O)c1cc2cc(OCc3ccccc3)ccc2[nH]1`, the growth in [1] is 92.3%; in [2], 114%; in experiment [3] it was 87.8%; in experiment [4], 86.4%; in experiment [5], 105%; in experiment [6], 102%. Besides, the growth is 84.1% in experiment [7], 79.3% in experiment [8], 96.7% in experiment [9] and 48% in experiment [10].

Take `CC1(C)CC(=O)c2cc3c(N)c(C(=O)Nc4ccc(Cl)cc4)sc3nc2C1`: the growth in experiment [1] is 108%; in experiment [2], 96.4%; in experiment [3], 114%; in [4] it was 114%; in [5], 103%; in experiment [6] it was 105%. Also, the growth is 96% in experiment [7], 105% in experiment [8], 109% in [9] and 118% in [10].

In the case of `CN1C(=O)C(C2=NNC(c3ccccc3C(=O)O)C2)C(=O)N(C)C1=O` (stereo not given), the growth in experiment [1] is 106%; in experiment [2] it was 98.5%; in experiment [3] it was 85.4%; in [4], 92.9%; in [5], 98.1%; in experiment [6], 95.6%. The growth in [7] is 108%; in [8], 96.2%; in [9], 101%; in experiment [10], 123%.

In the case of `COc1cc(-c2nc(-c3ccc(-c4nc5ccc(F)cc5[nH]4)cc3)no2)cc(OC)c1OC`, the growth in experiment [1] was 19.4%; in experiment [2], 9.19% (active); in experiment [3], 76.6%; in experiment [4], 73.1%; in experiment [5], 46.1%; in experiment [6], 6.63% (active). For the same compound, the growth in experiment [7] was 20.7%; in experiment [8], 20.9%; in [9], 24.8%; in [10], 60.6%.

For `CCc1c(C)c2ccc(O)c(-c3cc(-c4ccccc4)c(C#N)c(=O)[nH]3)c2oc1=O`, the growth in experiment [1] was 96.5%; in [2], 125%; in experiment [3], 52.7%; in experiment [4] it was 108%; in experiment [5], 100%; in experiment [6] it was 107%. For the same compound, the growth is 94.7% in experiment [7], 77.3% in experiment [8], 93.1% in experiment [9] and 107% in experiment [10].
